Experimental data taken from the supplement of paper PMC12350171.
Structures can show the parent of a compound that is named as a salt.

Experiments:
Conditions in all cases: 20 µM
[1] = system: Salmonella enterica typhimurium; test: growth AUC normalised to DMSO control (fraction of control); higher = less growth inhibition, active = hit call of the paper
Summary of the method: (§1)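 After two anaerobic passages, pathogens were added at a starting OD578 of 0.01 to pre-reduced mGAM plates holding compound at 20 μM with 1% DMSO; hemin and NAD were supplemented for Haemophilus parainfluenzae. Sealed with breathable membranes, plates were read at OD578 hourly for 24 h, in three biological replicates. The trapezoidal rule, applied up to the exponential-to-stationary transition, gave the growth-curve AUC, which was normalised to DMSO controls on the same plate.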

Shigella flexneri = test: as above
Summary of the method: as §1

Vibrio cholerae = test: as above
Summary of the method: as §1

[2] = system: Yersinia pseudotuberculosis; test: as above
Summary of the method: as §1

P. vulgatus RND KO = test: growth AUC normalised to DMSO control (median) (fraction of control); higher = less growth inhibition, active = hit call of the paper
Summary of the method: (§2)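 Anaerobic growth was tracked hourly at OD578 for 24 h in 96-well plates of mGAM seeded at OD578 0.01 with each approved-drug library compound at 20 μM and 1% DMSO. Strains had first been passaged twice overnight without oxygen. Three biological replicates were run. The reported median is the area under the curve, calculated by the trapezoidal rule on curves truncated at entry into stationary phase and normalised to vehicle wells on the same plate.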

P. vulgatus WT = test: as above
Summary of the method: as §2

[3] = system: S. enterica typhimurium WT; test: as above
Summary of the method: as §2

[4] = system: S. enterica typhimurium tolC KO; test: as above
Summary of the method: as §2

Measured: growth AUC normalised to DMSO control
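Throughout, for growth AUC normalised to DMSO control (median): active when median AUC fell below 0.1.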

CCCOc1cc(N)ccc1C(=O)OCCN(CC)CC [Propoxycaine hydrochloride]
inactive: [1] 1.02 | Shigella flexneri 1.04 | Vibrio cholerae 1.07 | [2] 1.02 | P. vulgatus RND KO 1.01 | P. vulgatus WT 1.05 | [3] 0.997 | [4] 0.996

C[C@H](CS)C(=O)N1CCC[C@H]1C(=O)O [Captopril]
inactive: [1] 1.01 | Shigella flexneri 1.03 | Vibrio cholerae 0.995 | [2] 1.01 | P. vulgatus RND KO 1.01 | P. vulgatus WT 1.06 | [3] 0.991 | [4] 1.01

CCCCNC(=O)NS(=O)(=O)c1ccc(C)cc1 [Tolbutamide]
inactive: [1] 1.01 | Shigella flexneri 0.995 | Vibrio cholerae 0.956 | [2] 0.998 | P. vulgatus RND KO 1.02 | P. vulgatus WT 1.04 | [3] 0.996 | [4] 1

Nc1ncn(C2OC(CO)C(O)C2O)c(=O)n1 (centres undefined) [Azacytidine-5]
inactive: [1] 1.02 | Shigella flexneri 1.04 | Vibrio cholerae 1.02 | [2] 1.04 | P. vulgatus RND KO 0.999 | P. vulgatus WT 0.996 | [3] 0.977 | [4] 0.963

C=C1/C(=C\C=C2/CCC[C@]3(C)[C@@H]([C@H](C)/C=C/[C@@H](O)C4CC4)CC[C@@H]23)C[C@@H](O)C[C@@H]1O [Calcipotriene]
inactive: [1] 0.987 | Shigella flexneri 0.931 | Vibrio cholerae 0.972 | [2] 0.977 | P. vulgatus RND KO 0.931 | P. vulgatus WT 0.958 | [3] 1.01 | [4] 0.946

Clc1ccc(CCC(Cn2ccnc2)Sc2c(Cl)cccc2Cl)cc1 (centres undefined) [Butoconazole nitrate]
inactive: [1] 1 | Shigella flexneri 1.01 | Vibrio cholerae 0.98 | [2] 0.745 | P. vulgatus RND KO 0.998 | P. vulgatus WT 1 | [3] 1.01 | [4] 0.999

CCOc1ccc(NC(C)=O)cc1 [Phenacetin]
inactive: [1] 0.992 | Shigella flexneri 0.959 | Vibrio cholerae 0.984 | [2] 0.973 | P. vulgatus RND KO 1 | P. vulgatus WT 0.997 | [3] 1 | [4] 1

CC(C(=O)O)c1ccc(C(=O)c2cccs2)cc1 (centres undefined) [Suprofen]
inactive: [1] 0.987 | Shigella flexneri 1.04 | Vibrio cholerae 1.05 | [2] 1.02 | P. vulgatus RND KO 1.01 | P. vulgatus WT 1.03 | [3] 0.996 | [4] 0.995

CC(Oc1ccccc1)C(=O)N[C@@H]1C(=O)N2[C@@H]1SC(C)(C)[C@@H]2C(=O)O (some centres undefined) [Phenethicillin potassium salt]
inactive: [1] 1.01 | Shigella flexneri 1.02 | Vibrio cholerae 1 | [3] 1
active: [2] 0.898 | P. vulgatus RND KO 0.0155 | P. vulgatus WT 0.00969 | [4] 0.00227

Oc1ccc(OCc2ccccc2)cc1 [Monobenzone]
inactive: [1] 0.975 | Shigella flexneri 0.941 | Vibrio cholerae 0.982 | [2] 0.974 | P. vulgatus RND KO 0.981 | P. vulgatus WT 0.992 | [3] 0.996 | [4] 0.977

Cc1ncc(CO)c(CO)c1O [Pyridoxine hydrochloride]
inactive: [1] 0.992 | Shigella flexneri 1.01 | Vibrio cholerae 0.996 | [2] 1 | P. vulgatus RND KO 1.01 | P. vulgatus WT 1.01 | [3] 1.01 | [4] 0.992

c1ccc(CNc2ncnc3nc[nH]c23)cc1 [Aminopurine, 6-benzyl]
inactive: [1] 1 | Shigella flexneri 1 | Vibrio cholerae 0.953 | [2] 1.01 | P. vulgatus RND KO 1 | P. vulgatus WT 0.985 | [3] 1 | [4] 0.995

CN1CCN2c3ccccc3Cc3ccccc3C2C1 (centres undefined) [Mianserine hydrochloride]
inactive: [1] 0.986 | Shigella flexneri 0.986 | [2] 0.956 | P. vulgatus RND KO 1.03 | P. vulgatus WT 1.03 | [3] 0.994 | [4] 1
active: Vibrio cholerae 0.868

CCOC(=O)[C@H](CCc1ccccc1)N[C@@H](C)C(=O)N1CCC[C@H]1C(=O)O [Enalapril maleate]
inactive: [1] 1 | Shigella flexneri 1.04 | Vibrio cholerae 1.03 | [2] 1.02 | P. vulgatus RND KO 1 | P. vulgatus WT 1.02 | [3] 1.01 | [4] 0.997

CN1CCN(C2=Nc3cc(Cl)ccc3Nc3ccccc32)CC1 [Clozapine]
inactive: [1] 1.02 | Shigella flexneri 1.05 | Vibrio cholerae 0.969 | [2] 1 | P. vulgatus RND KO 1.01 | P. vulgatus WT 1.02 | [3] 1 | [4] 0.977

O=C(NCC1CCCCN1)c1cc(OCC(F)(F)F)ccc1OCC(F)(F)F (centres undefined) [Flecainide acetate]
inactive: [1] 0.995 | Shigella flexneri 0.966 | Vibrio cholerae 0.988 | [2] 0.989 | P. vulgatus RND KO 1 | P. vulgatus WT 1.03 | [3] 1 | [4] 1

CCn1cc(C(=O)O)c(=O)c2cc(F)c(N3CCN(C)CC3)cc21 [Pefloxacin]
inactive: P. vulgatus RND KO 1.01 | P. vulgatus WT 0.799
active: [1] 0.00601 | Shigella flexneri 0.0383 | Vibrio cholerae 0.0435 | [2] 0.0255 | [3] 0.00724 | [4] 0.00757

COc1ccc2cc([C@H](C)C(=O)O)ccc2c1 [(S)-Naproxen]
inactive: [1] 0.992 | Shigella flexneri 1.01 | Vibrio cholerae 0.96 | [2] 0.964 | P. vulgatus RND KO 1.01 | P. vulgatus WT 1.04 | [3] 0.994 | [4] 0.998

NC[C@H]1O[C@H](O[C@H]2[C@H](O)[C@@H](O[C@H]3O[C@H](CO)[C@@H](O)[C@H](N)[C@H]3O)[C@H](N)C[C@@H]2N)[C@H](N)C[C@@H]1O [Tobramycin]
inactive: Vibrio cholerae 0.97 | P. vulgatus RND KO 1.03 | P. vulgatus WT 1.05 | [3] 0.969 | [4] 0.995
active: [1] 0.888 | Shigella flexneri 0.794 | [2] 0.107

c1cnc(N2CCN(Cc3ccc4c(c3)OCO4)CC2)nc1 [Piribedil]
inactive: [1] 1 | Shigella flexneri 1.03 | Vibrio cholerae 0.999 | [2] 1.01 | P. vulgatus RND KO 1.07 | P. vulgatus WT 1.09 | [3] 0.984 | [4] 1

NCCCC(O)(P(=O)(O)O)P(=O)(O)O [Alendronate sodium]
inactive: [1] 1.03 | Shigella flexneri 1.05 | Vibrio cholerae 1.1 | [2] 1.02 | P. vulgatus RND KO 1.05 | P. vulgatus WT 1.06 | [3] 1 | [4] 0.99

CC[N+](C)(CC)CCC[n+]1c(-c2ccccc2)c2cc(N)ccc2c2ccc(N)cc21 [Propidium iodide]
inactive: [1] 0.998 | Shigella flexneri 1.06 | Vibrio cholerae 1.08 | [2] 1.01 | P. vulgatus RND KO 1.05 | P. vulgatus WT 1.06 | [3] 1.01 | [4] 1

C#C[C@]1(O)CC[C@H]2[C@@H]3CCC4=CCCC[C@@H]4[C@H]3CC[C@@]21C [Lynestrenol]
inactive: [1] 0.997 | Shigella flexneri 0.973 | Vibrio cholerae 1.01 | [2] 0.972 | P. vulgatus RND KO 0.945 | P. vulgatus WT 0.976 | [3] 1.02 | [4] 1

Cc1c(Cl)cccc1Nc1ccccc1C(=O)O [Tolfenamic acid]
inactive: [1] 1 | Shigella flexneri 0.961 | Vibrio cholerae 0.901 | [2] 0.963 | P. vulgatus RND KO 0.802 | P. vulgatus WT 0.803 | [3] 1.02 | [4] 0.992

COC(=O)[C@H]1[C@H]2C[C@@H]3c4[nH]c5cc(OC)ccc5c4CCN3C[C@H]2C[C@@H](OC(=O)c2cc(OC)c(OC)c(OC)c2)[C@@H]1OC [Reserpine]
inactive: [1] 1.02 | Shigella flexneri 1.05 | Vibrio cholerae 1.06 | [2] 1.02 | P. vulgatus RND KO 1.04 | P. vulgatus WT 1.05 | [3] 1.02 | [4] 1

O=C(O[C@@H]1C[C@@H]2C[C@H]3C[C@H](C1)N2CC3=O)c1c[nH]c2ccccc12 [Dolasetron mesilate]
inactive: [1] 1.04 | Shigella flexneri 1.01 | Vibrio cholerae 0.999 | [2] 1.01 | P. vulgatus RND KO 1.02 | P. vulgatus WT 1.04 | [3] 1.01 | [4] 0.984

N=C(N)N1CCc2ccccc2C1 [Debrisoquin sulfate]
inactive: [1] 0.995 | Shigella flexneri 0.975 | Vibrio cholerae 1.01 | [2] 1.01 | P. vulgatus RND KO 1.02 | P. vulgatus WT 1.01 | [3] 1 | [4] 1

Cc1cccc(N(C)C(=S)Oc2ccc3ccccc3c2)c1 [Tolnaftate]
inactive: [1] 0.953 | Shigella flexneri 1.02 | Vibrio cholerae 0.991 | [2] 0.986 | P. vulgatus RND KO 1 | P. vulgatus WT 1.04 | [3] 1 | [4] 0.981
